# Results filed as inconclusive are left out. Entries that show only a call come without a potency. Activity calls are given as the source filed them. Calls follow the shape of the full dose curve. Square brackets hold non-standard residues; d marks the D form. Peptide text beside a SMILES is read from it. * marks the point of attachment. Sta = CC(C)C[C@H](N)[C@@H](O)CC(=O)O; Isovaleryl = CC(C)CC(=O)*
# Experiment: Nuclear factor erythroid 2-related factor 2/antioxidant responsive element (Nrf2/ARE) small molecule agonists: luciferase reporter gene qHTS assay in human keratinocytes (AID 1919969); also: nearly all actives have a fitted effect of over 35% in size
# Conditions: KeratinoSens HaCaT ARE-luciferase, luminescence, 24 h; series mostly up to 92.4 µM
# From the text: National Center for Advancing Translational Sciences [NCATS]
# Division of Preclinical Innovation [DPI]
# U.S. Environmental Protection Agency [EPA]
# National Institutes of Environmental Health Sciences [NIEHS]
# National Toxicology Program [NTP]
# U.S. Food and Drug Administration [FDA]
# Oxidative stress has been implicated in the pathogenesis of a variety of diseases ranging from cancer to neurodegeneration. The antioxidant response element (ARE) signaling pathway plays an important role in the amelioration of oxidative stress. The KeratinoSens (Givaudan, Switzerland) is an in vitro test method which quantifies luciferase induction as a measure of activation of Keap1-Nrf2-antioxidationt/electrophile response element (ARE) dependant pathway in HaCaT human keratinocytes stably transfected with a selectable plasmid. The KeratinoSens assay is a cell-based assay with a reporter cell line to detect potential skin sensitizers by their ability to induce the Nrf2/ARE-response. The activation of the report gene under culture conditions can be detected by ONE-Glo Luciferase Assay System (Promega, Madison, WI). This cell line has been used to screen the Tox21 10K compound library to identify agonists that induce oxidative stress. The cytotoxicity of the Tox21 compound library against the KS-ARE cell line was tested in parallel by measuring the cell viability using CellTiter- Fluor assay system (Promega, Madison, WI) in the same wells.
# HaCaT derived cell line KeratinoSens were dispensed at 1,500 cells/5uL/well in 1536-well white wall/solid bottom plates using a Multidrop Combi (ThermoFisher Scientific, Waltham, MA) dispenser. After the assay plates were incubated at 37 C/5% CO2 for 5 h, 23 nL of compounds dissolved in DMSO, positive controls or DMSO only was transferred to the assay plate by a pintool workstation (Kalypsys, San Diego, CA). The plates were incubated at 37 C/5% CO2 for 23 h, followed by addition of 1uL/well of CellTiter-Fluor reagent into the assay plates using a Flying Reagent Dispenser (Aurora Discovery, San Diego, CA) for cell viability readout that measures cytotoxicity. After 1 h incubation at 37 C/5% CO2 the fluorescence intensity was measured using a ViewLux (PerkinElmer, Shelton, CT) plate reader. Then 4uL/well of One-Glo were added using a Flying Reagent Dispenser. After the plates were incubated at room temperature for 30 min, the luminescence intensity in the assay plates was measured using ViewLux plate reader.
# Potency is read from the fitted curve at half-maximal effect.
SMILES,Potency,"activity, positive = activation"
CCCCOC(=O)C(C)Oc1ccc(Oc2ccc(C(F)(F)F)cn2)cc1 (stereo not given),inactive,–
CNC(=O)c1cc(Oc2ccc(NC(=O)Nc3ccc(Cl)c(C(F)(F)F)c3)cc2)ccn1,inactive,–
CC1=C(C)C(=O)C(C(CCCCCC(=O)O)c2ccccc2)=C(C)C1=O (stereo not given),inactive,–
COCCOCC(OC)OC,inactive,–
CC(N)C(=O)OC(C)(C)Cc1ccc(Cl)cc1 (stereo not given),inactive,–
Cc1ccccc1C(=O)O,inactive,–
CCCC(C)C,inactive,–
FC(F)(F)C(F)(F)C(F)(F)C(F)(F)C(F)(F)C(F)(F)C(F)(F)C(F)(F)C(F)(F)C(F)(F)F,–,-2.47% [at 8.39 µM] (inactive)
c1ccc(C[P+](c2ccccc2)(c2ccccc2)c2ccccc2)cc1,inactive,–
CCCCCCCCCCCCCCBr,inactive,–
Cc1cccc(C)c1NC(=O)c1ccc(N)cc1,inactive,–
Cc1oc(-c2ccccc2)nc1CCC(=O)c1ccc(CC2SC(=O)NC2=O)cc1 (stereo not given),inactive,–
O=C(c1ccc(O)cc1)c1ccc(O)cc1,inactive,–
CCC=CC#N,inactive,–
CN1CCCN=C1COC(=O)C(O)(c1ccccc1)C1CCCCC1 (stereo not given),inactive,–
CCc1cc(Cc2cc(CC)cc(C(C)(C)C)c2O)c(O)c(C(C)(C)C)c1,inactive,–
CN(C)CCN(C)CCN(C)C,inactive,–
CC(C)CC(=O)N[C@H](C(=O)N[C@H](C(=O)N[C@@H](CC(C)C)[C@@H](O)CC(=O)N[C@@H](C)C(=O)N[C@@H](CC(C)C)[C@@H](O)CC(=O)O)C(C)C)C(C)C (Isovaleryl-VV[Sta]A[Sta]-OH),inactive,–
CCOC(=O)[C@H](CCc1ccccc1)N[C@@H](C)C(=O)N1Cc2cc(OC)c(OC)cc2C[C@H]1C(=O)O,inactive,–
Nc1c2c(nc3c1CCC3)CCCC2,inactive,–

SMILES,Potency,"activity, positive = activation"
O=C(OCc1ccccc1)C(=O)OCc1ccccc1,inactive,–
CC(=O)OC(C)=O,inactive,–
CC(C)=CC(=O)O,inactive,–
CC(C)CCCCCCOC(=O)CCCCC(=O)OCCCCCCC(C)C,inactive,–
COc1cc(CNC(=O)CCCC/C=C/C(C)C)ccc1O,inactive,–
Nc1ccnc(=O)[nH]1,inactive,–
C[C@H]1C[C@H]2[C@@H]3CCC4=CC(=O)C=C[C@]4(C)[C@@]3(F)[C@@H](O)C[C@]2(C)[C@@]1(O)C(=O)COP(=O)(O)O,inactive,–
Nc1cc(Cl)c(O)c(Cl)c1,54.5 µM (active),–
CCc1cccc(C)c1N(C(=O)C(=O)O)C(C)COC (stereo not given),inactive,–
CN(C)CCCOC1(Cc2ccccc2)CCCCCC1,inactive,–
CCCCOc1ccc(C(=O)CCN2CCCCC2)cc1,inactive,–
CCCN(CCC)C(=O)C(CCC(=O)OCCCN1CCN(CCOC(=O)Cc2c(C)n(C(=O)c3ccc(Cl)cc3)c3ccc(OC)cc23)CC1)NC(=O)c1ccccc1 (stereo not given),inactive,–
CCOC(=O)CCCCCCCCC(=O)OCC,inactive,–
Cc1cc(C)n(CO)n1,inactive,–
O=C1OC(=O)c2cccc3cccc1c23,27.6 µM (active),–
CC(C)(C)NCC(O)COc1ccc(NC(=O)NC2CCCCC2)cc1 (stereo not given),inactive,–
ClC(Cl)(Br)Br,inactive,–
Cc1c[nH]c2ccccc12,inactive,–
Cc1cc(C)c(O)c(C(C)(C)C)c1,inactive,–
Cc1nc(-c2ccc(OCC(C)C)c(C#N)c2)sc1C(=O)O,0.0531 µM (active),–

# Source: PubChem BioAssay (Tox21)
